From the supplement of paper PMC12024424 come the findings set out here.

Molecules are shown by their SMILES. Structures can show the parent of a compound that is named as a salt.

The experiment has as its system Staphylococcus aureus Sa2 (MRSA, cystic fibrosis isolate). The experiment is described as follows: growth reduction vs untreated control (OD550); higher = stronger antibacterial activity. Particulars: 0.1 mM; 24 h. Here is the method:
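Single-dose screen of the MedChem Express Drug Repurposing Library (0.1 mM, 1% DMSO) against planktonic MRSA S. aureus Sa2 (CF isolate) in TSB in 96-well plates, 37 °C aerobic, 24 h. Assays were run in triplicate and repeated twice.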
`COc1cccc2c1cc([N+](=O)[O-])c1c(C(=O)O)cc3c(c12)OCO3` [Aristolochic acid A] registered a growth reduction of 95.3%.

As for `O=c1[nH]c2ccccc2n1C1CCN(CCCC(c2ccc(F)cc2)c2ccc(F)cc2)CC1` [Pimozide], the growth reduction came to 100%. The value for `c1ccc2c(c1)Sc1ccccc1N2CC1CN2CCC1CC2` (stereo not drawn) [Mequitazine] was 99.3%. `Cc1cc2c(C(C)C)c(O)c(O)c(C=O)c2c(O)c1-c1c(C)cc2c(C(C)C)c(O)c(O)c(C=O)c2c1O` [Gossypol] displayed a growth reduction of 98.4%.

`CC[C@H](C)C1O[C@]2(C=C[C@@H]1C)C[C@@H]1C[C@@H](C/C=C(\C)[C@@H](O[C@H]3C[C@H](OC)[C@@H](O[C@H]4C[C@H](OC)[C@H](NC)[C@H](C)O4)[C@H](C)O3)[C@@H](C)/C=C/C=C3\CO[C@@H]4[C@H](O)C(C)=C[C@@H](C(=O)O1)[C@]34O)O2` (stereo partly drawn) [Emamectin (Benzoate)] registered a growth reduction of 98%. `O=C(CNC(=O)c1ccc(C2=NOC(c3cc(Cl)cc(C(F)(F)F)c3)(C(F)(F)F)C2)c2ccccc12)NCC(F)(F)F` (stereo not drawn) [Afoxolaner] came in with a growth reduction of 100%.

On to `Cc1cc2c(C(C)C)c(O)c(O)c(C=O)c2c(O)c1-c1c(C)cc2c(C(C)C)c(O)c(O)c(C=O)c2c1O` [Gossypol (acetic acid)], for which the growth reduction is 99.3%. The value for `O=C(O)c1nn(Cc2ccc(Cl)cc2Cl)c2ccccc12` [Lonidamine] was 90.9%. The value for `CCNC1=Nc2ccc(Cl)cc2C(C)(c2ccccc2)O1` (stereo not drawn) [Etifoxine] was 100%; that for `Fc1ccc(C(OCCN2CCN(CCCc3ccccc3)CC2)c2ccc(F)cc2)cc1` [Vanoxerine (dihydrochloride)] was 100%; that for `C[S+]([O-])CCCCN=C=S` (stereo not drawn) [Sulforaphane] was 97.9%.

For `O=c1c2ccccc2[se]n1-c1ccccc1` [Ebselen], the growth reduction stood at 99.8%. Under `Cc1cc2c(C(C)C)c(O)c(O)c(C=O)c2c(O)c1-c1c(C)cc2c(C(C)C)c(O)c(O)c(C=O)c2c1O` [(R)-(-)-Gossypol acetic acid] stands 96%.
